An excerpt weighted towards active compounds, which were near 5.8% of everything screened.
RORgamma inh = inhibitors of mouse ROR gamma transcriptional activity | AID 2551 | Potency, µM (doses to about 53.6 µM), inactives show at the highest dose activity change, negative = inhibition, usual class: inhibitors | P51450 | hit rate 5.4% among 310,000 | Drosophila S2 Gal4-RORgamma UAS-luciferase reporter, 20 h; note: potency is the fitted concentration of half-maximal effect; % is set by controls: 0 for no effect and ±100 for the full control effect; nearly all actives have a fitted effect of over 60% in size
Target sequence (P51450 whole entry, looked up, the tested form may be a part): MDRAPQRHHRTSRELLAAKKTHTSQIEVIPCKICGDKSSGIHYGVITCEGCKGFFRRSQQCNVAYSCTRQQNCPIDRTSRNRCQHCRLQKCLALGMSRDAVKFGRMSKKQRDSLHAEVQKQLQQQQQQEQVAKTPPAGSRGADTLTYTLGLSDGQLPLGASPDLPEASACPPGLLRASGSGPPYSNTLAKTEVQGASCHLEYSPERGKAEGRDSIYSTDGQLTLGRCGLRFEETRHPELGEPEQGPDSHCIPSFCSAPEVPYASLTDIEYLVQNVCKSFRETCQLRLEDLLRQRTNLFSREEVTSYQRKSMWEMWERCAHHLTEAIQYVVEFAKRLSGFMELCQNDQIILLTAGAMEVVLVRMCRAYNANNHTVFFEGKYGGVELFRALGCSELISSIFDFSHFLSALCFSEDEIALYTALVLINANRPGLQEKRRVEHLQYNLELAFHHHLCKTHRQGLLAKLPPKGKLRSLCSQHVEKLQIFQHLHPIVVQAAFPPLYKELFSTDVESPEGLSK
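A Gal4/UAS one-hybrid system in insect cells: metallothionein-promoter Gal4–ROR gamma fusion plus Photinus luciferase reporter. Copper sulfate 700 uM final, 20 hr ambient incubation, luminescent detection after 10 min with reagent.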
TRPV1 agonist = activates the human vanilloid receptor TRPV1 | Q8NER1 | TRPV1-expressing cells, Fluo-8 calcium influx, agonist mode | activation, % at 8.33 µM | hit rate 0.19% among 320,000; in the data active = activation above about 80%; inconclusive = between about 30% and that limit; note: 0% is about no effect
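TRPV1-expressing cells were cultured overnight at 35.5C and loaded with Fluo-8 calcium dye for 40 to 90 min at room temperature. After a 10 s baseline, compound was added and calcium influx was read kinetically for 3 min (ex 480/em 520 nm).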
uPA surface inh = inhibitors of cell surface uPA generation | cell surface uPA generation assay, qHTS | Potency, µM (top dose mostly 38.3 µM), without a hit: top-dose activity change, negative = inhibition, usual class: inhibitors | hit rate 0.31% among 330,000; active = well fitted inhibition curve with a large enough effect; inconclusive = small, poorly fitted or top-dose-only effect; inactive = no such curve, though single readings can be large or run the other way; tested in mouse RAW 264.7 cells; note: potency is the fitted concentration of half-maximal effect; % is set by controls: 0 for no effect and ±100 for the full control effect; nearly all actives have a fitted effect of over 55% in size
Gal4-VP16 FLuc = inhibits Gal4-VP16 luciferase reporter, ROR gamma counter-screen. hit rate 3.5% among 310,000. Potency, µM (titrated, usually from 53.6 µM), for inactives: at the top dose activity, negative = inhibition, most hits filed as inhibitors. Drosophila S2 Gal4-VP16 UAS-luciferase, luminescence, 20 h. AID 2546;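 note: Gal4-VP16 expression switched on by copper sulfate through the metallothionein promoter; potency is the fitted concentration of half-maximal effect; % is set by controls: 0 for no effect and ±100 for the full control effect; nearly all actives have a fitted effect of over 50% in size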
TRPV1 PAM = human TRPV1 potentiation; Q8NER1; TRPV1-expressing cells, Fluo-8 calcium influx, capsaicin EC20 potentiation; potentiation, % at 8.33 µM; hit rate 0.02% among 320,000; in the data active = potentiation above about 80%; inconclusive = between about 30% and that limit; note: 0% is about no effect
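Cells expressing TRPV1 were dye-loaded with Fluo-8 and read kinetically: 10 s baseline, 3 min after compound (agonist portion), then 2 min after EC20 capsaicin (allosteric enhancer portion). Calcium-bound dye fluorescence at 480/520 nm.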
Starred values were filed as active, the others as inactive; ? = inconclusive; nt = no result shown. Unless noted, calls come from the whole dose curve; as a rule, active = well fitted curve in the direction sought with a large enough effect; inconclusive = small, poorly fitted or top-dose-only effect, or another doubt; inactive = no such curve, though single readings can be large; an effect the other way counts as inactive or inconclusive.

SMILES | RORgamma inh | TRPV1 agonist | uPA surface inh | Gal4-VP16 FLuc | TRPV1 PAM
C=CC[C@]12CC=CC(=O)[C@@]1(O)O[C@H](c1ccc(OC)c(OC)c1)[C@H]2C | nt | nt | 7.94µM* | nt | nt
Cc1cc(C)cc(-n2c3nc4ccccc4nc3c3c(=O)n(Cc4ccco4)cnc32)c1 | 11.2µM* | -3.4 | 9.8% | 11.2µM* | 10.4
CC(C(=O)O)N1C(=O)C2C3c4ccccc4C(c4ccccc43)[C@@H]2C1=O (stereo partly specified) | 10.0% | -3.5 | -2.2% | 1.1% | 3.0
O=C(CN1C(=O)C2(OCCO2)c2ccccc21)c1ccc(Br)cc1 | ? | -1.6 | nt | -10.1% | 4.4
CCOC(=O)c1sc(NC(=O)CSc2nc3ccccc3o2)c(C(=O)OCC)c1C | 3.16µM* | -4.6 | 2.5% | 2µM* | 5.8
CCCCNc1ccc2c3c(cccc13)C(=O)N(CCCC)C2=O | 15.0% | 92.2* | 0.8% | -0.3% | -5.0
O=C(COC(=O)c1n[nH]c2ccccc12)Nc1ccc(S(=O)(=O)N2CCCC2)cc1 | -42.2% | -1.8 | -0.8% | 10µM* | -2.6
Cc1nn2c(NCCN(C)C)c3c(nc2c1-c1ccccc1)CCCC3 | ? | 5.1 | -10.5% | 0.447µM* | 2.8
C=CCC(C)(O)c1cccs1 (stereo unspecified) | 1.1% | nt | nt | -2.9% | nt
N=c1ccn(Cc2ccccc2Cl)cc1 | 13.0% | 0.2 | -1.1% | -4.0% | -7.6
CCC(=O)N[C@@H]1Cc2ccccc2[C@@H](c2ccccc2)C1 | -37.8% | nt | nt | 8.91µM* | nt
CN(C(=O)c1ccc(S(=O)(=O)c2cccc(Cl)c2)c([N+](=O)[O-])c1)C1CCCCC1 | 6.5% | 4.3 | -7.8% | ? | -2.3
COC(=O)c1ccc(N=Nc2c(C)[nH]n(-c3ccccc3)c2=O)cc1 | nt | 2.6 | -7.8% | nt | -0.4
CCOc1ccccc1CN1CCNC(=O)C1CC(=O)NCc1ccccn1 (stereo unspecified) | 11.2µM* | 1.4 | -1.0% | ? | 3.8
CC1(C)C(=O)C=C[C@]2(C)C1CC(=O)[C@]1(C)C2CC[C@@]2(C)C(c3ccoc3)OC(=O)C3O[C@@]321 (stereo partly specified) | ? | nt | nt | 5.2% | nt
CCN(CC)c1ccc(/C=N/NC(=O)c2ccoc2C)c(O)c1 | 0.501µM* | ? | -19.5% | 3.55µM* | -9.9
CC(C)(C)c1ccc(NC(=O)c2ccsc2)cc1 | -28.0% | 83.1* | -5.3% | 7.94µM* | 6.0
COc1ccc(CCNC(=O)c2cc3ccccc3oc2=O)cc1 | -6.1% | 9.4 | -1.7% | -9.1% | 22.3
COc1ccc(C(=O)NC(=S)N2CCC(C)CC2)cc1Br | 0.631µM* | ? | -11.3% | 0.891µM* | -9.0
O=C(c1ccc(S(=O)(=O)Nc2ccccc2)cc1)N1CCCCCCC1 | 0.7% | 2.0 | 5.1% | 1.6% | -0.5
Cc1cccc(NC2=NC(=S)N(c3ccc(C(=O)O)cc3)C23CCCCC3)c1 | 1.3% | -1.0 | -6.9% | -4.7% | 9.9
CC1CN(C(=O)CSc2nnc(-c3ccccc3)o2)CC(C)O1 (stereo unspecified) | 1.8% | -0.7 | -0.6% | 1.0% | -11.5
Cn1c(CNc2nc3ccccc3n2CCN2CCCCC2)nc2ccccc21 | 15.8µM* | 22.6 | -2.0% | 3.4% | -8.8
Cc1cccnc1NC(=O)CCc1nnc2ccc(N3CCC4(CC3)OCCO4)nn12 | -6.1% | -0.4 | 2.8% | 0.9% | -16.2
CN(C)c1ncc2nc(-c3ccc(Cl)cc3)c(=O)n(Cc3ccc(F)cc3)c2n1 | -16.2% | nt | nt | -11.4% | nt
SMILES | RORgamma inh | TRPV1 agonist | uPA surface inh | Gal4-VP16 FLuc | TRPV1 PAM
COc1cccc(/C=N/NC(=O)C(C)n2nc(C)c([N+](=O)[O-])c2C)c1O (stereo unspecified) | 0.178µM* | 1.3 | -5.5% | 0.0398µM* | -1.8
O=C(NCc1ccc(F)cc1)C(c1ccccc1)c1ccccc1 | -22.6% | 8.0 | -8.5% | -2.7% | -13.2
O=C(Oc1ccc(OC(=O)C2CCC2)cc1)C1CCC1 | 11.2µM* | 5.9 | -24.0% | 22.4µM* | -6.8
c1ccc(-c2ccccn2)nc1 | -2.6% | 1.5 | -0.7% | -1.9% | 3.4
CC(C)(C)c1cc(CCC(=O)NNC(=S)NC(=O)c2ccccc2)cc(C(C)(C)C)c1O | 11.2µM* | 21.4 | ? | 12.6µM* | -16.3
C/C(=C\C(=O)c1ccc(C)cc1)Nc1cccc(O)c1 | 6.31µM* | 10.2 | ? | 3.55µM* | 5.2
CCOc1cc(C2C(C#N)=C(N)OC(C)=C2C(C)=O)c(Br)c(Br)c1OC(C)C (stereo unspecified) | ? | -4.0 | -3.0% | 12.6µM* | 13.9
CC(=O)c1ccc(C(=O)N2CCCC(CCC(=O)N(C)CCc3ccccn3)C2)s1 (stereo unspecified) | 15.3% | 1.1 | 6.4% | -5.4% | 2.6
Cc1ccc(/C=N/NC(=O)c2nnn(-c3nonc3N)c2CSc2ccccc2)s1 | 3.98µM* | 19.2 | 2.9% | 5.01µM* | -25.5

Compound activity: PubChem, National Center for Advancing Translational Sciences (NCATS)
